# High-throughput results as filed in PubChem.
# D3 ag: activates the human D3 dopamine receptor. max activation, %. AID 652048. P35462. D3R DiscoveRx beta-arrestin cells, luminescence, 90 min. 0.58% of 410,000 active; in the data active means max activation above about 30%; further: 0% is about no effect
# Target sequence (P35462 whole entry, looked up): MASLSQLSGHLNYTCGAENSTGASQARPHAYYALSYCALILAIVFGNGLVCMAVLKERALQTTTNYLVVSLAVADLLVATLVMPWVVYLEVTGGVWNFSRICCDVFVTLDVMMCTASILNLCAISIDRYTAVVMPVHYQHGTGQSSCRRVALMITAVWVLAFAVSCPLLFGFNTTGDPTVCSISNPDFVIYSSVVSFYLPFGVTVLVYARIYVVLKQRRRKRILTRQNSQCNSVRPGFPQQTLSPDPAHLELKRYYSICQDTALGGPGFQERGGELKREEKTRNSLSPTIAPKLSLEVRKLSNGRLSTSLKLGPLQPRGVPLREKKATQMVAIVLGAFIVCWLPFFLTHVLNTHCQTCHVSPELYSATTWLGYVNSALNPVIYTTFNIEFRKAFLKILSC
#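 Agonist mode: compounds and dopamine controls were applied to plated cells for 90 min at 37 degrees C after an overnight attachment at 1500 cells/well. Luminescent read-out followed 30 - 60 minutes at room temperature with DiscoveRx detection reagent.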
# Glioma ERSR ind: ER stress response induction in glioma | Potency, µM, for inactives: at the highest dose activation, most hits filed as activators | 0.02% of 420,000 active | U87-MG GRP78 promoter luciferase reporter, 16 h | AID 602332; further: potency means the concentration at half of the fitted maximal effect; series mostly up to about 76 µM; % of control where 0% means no effect; nearly all actives have a fitted effect of over 35% in size
#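 Stably transfected U87-MG glioma cells carrying a GRP78-based luciferase sensor; 16 h compound incubation. Luminescence end-point read 10 min after Bright-Glo addition at room temperature.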
# DRD3 antagonist: blocks the human D3 dopamine receptor. D3R cells, DiscoveRx beta-arrestin luminescence, antagonist mode; stronger effect = lower value. max response, negative = inhibition, %. 2.5% of 360,000 active; in the data active means max response below about -50%; inconclusive means no clear call, values can overlap the other calls; further: on the % scale 0 is the no-effect control and ±100 the full control effect
#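 Cells plated overnight at 1500 cells/well, then exposed to library compounds with dopamine controls for 90 minutes at 37 degrees C. DiscoveRx reagent added for 30–60 minutes at room temperature; luminescence read, quantitative HTS format.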
# Nrf2 ARE act: activates Nrf2 signaling; AID 624171; 0.31% of 410,000 active; AREc32 ARE-luciferase reporter (MCF7-derived line), luminescence, 24 h; Potency, µM (top dose mostly 46.1 µM), for inactives: top-dose activation, usual class: activators; further: potency means the concentration at half of the fitted maximal effect; % of control where 0% means no effect; nearly all actives have a fitted effect of over 65% in size
#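 ARE-driven firefly luciferase activity in AREc32 cells measured after a 24 hr compound exposure at 37 deg C, using Steady-Glo reagent and a 30 min room-temperature hold.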
# The depositor's hits bear a star; ? = inconclusive; · = no result shown; ! = a repeat was not active. The list is not random: actives were taken first. Their share in the collection is about 3%. Unless noted, the call rests on the fitted dose curve; in most records, active means well fitted curve in the direction sought with a large enough effect; inconclusive means small, poorly fitted or top-dose-only effect, or another doubt; inactive means no such curve, though single readings can be large; an effect the other way counts as inactive or inconclusive.
SMILES,D3 ag,Glioma ERSR ind,DRD3 antagonist,Nrf2 ARE act
CCO/N=C(\CC)C1=C(O)CC(c2c(C)cc(C)cc2C)CC1=O (stereo not drawn),8,·,·,·
O=c1[nH]c2ccccc2n1C1CCN(C(CCc2ccccc2)c2nnnn2-c2ccc3c(c2)OCCO3)CC1 (stereo not drawn),36*,-10%,98,-2%
CC1=C(N2CC2)C(=O)C(CO)=C(N2CC2)C1=O,-36,-14%,-96*,-3%
CN1CCN(c2ccc([N+](=O)[O-])c(N)c2)CC1,2,-1%,-25,2%
Fc1ccccc1CN1CCN(c2ccc(Cl)cc2)CC1,-17,0%,?,0%
COc1ccc2nc(-c3ccc(CN4CCC(n5c(=O)[nH]c6ccccc65)CC4)cc3)c(-c3ccccc3)nc2c1,-14,·,-53*,-1%
CCCCNC(C)Cc1ccccc1 (stereo not drawn),-68,-1%,-51*,1%
CN(C)C1C(=O)C(C(N)=O)C(=O)C2(O)C(=O)C3C(=O)c4c(O)cccc4C(C)(O)C3C(O)C12 (stereo not drawn),·,-4%,·,·
Cc1ccc2c(c1)C1CN(C)CCC1N2 (stereo not drawn),-21,·,·,·
CNC1(c2ccccc2Cl)CCCCC1=O (stereo not drawn),8,-1%,4,-1%
COC(=O)C1=C(c2ccc(Cl)c(C(F)(F)F)c2)C[C@@H]2CC[C@H]1N2C(=O)N1CCC(C)CC1,-46,-4%,-50*,0%
C=CC[C@]1(O)CC[C@H]2[C@@H]3CCC4=CCCC[C@@H]4[C@H]3CC[C@@]21C,1,·,·,·
O=[N+]([O-])c1cccc(CCl)c1,-97,0%,-117*,0%
CN(C)c1ccc([N+](=O)[O-])c([N+](=O)[O-])c1,-10,-2%,-15,11µM*
CN(C)CCc1c[nH]c2cccc(O)c12,-10,1%,·,·
Fc1ccccc1CCNCc1cccc(Cl)c1Cl,-32,2%,-58*,3%
Fc1ccc2c(c1)nnn2C1CCN(Cc2nnnn2C2CCCCC2)CC1,-4,-6%,-58*,0%
Cc1cccc(N2CCN(CCc3ccccc3)CC2)c1C,20,-4%,-68*,0%
COc1ccc(CNCCc2c[nH]c3ccccc23)c(OC)c1C,-23,-8%,-71*,6%
Cc1ccc2nc(-c3ccc(CN4CCC(n5c(=O)[nH]c6ccccc65)CC4)cc3)c(-c3ccccc3)nc2c1,-13,·,-28,0%
COc1nc2ccccc2nc1N1CCN(C)CC1,-1,-3%,-83*,-1%
CCC(C)N1CCN(C(=O)Cc2ccccc2)CC1 (stereo not drawn),-19,-6%,-65*,-1%
OC(c1ccc(Cl)cc1)(c1cncnc1)c1ccccc1Cl (stereo not drawn),·,-2%,·,·
C[N+](C)(C)CC1CCCc2ccccc2C1=O (stereo not drawn),-10,-13%,-2,21%
O=C(CN1CC=C(c2ccccc2)CC1)Nc1c(Cl)cccc1Cl,1,-5%,-71*,0%
SMILES,D3 ag,Glioma ERSR ind,DRD3 antagonist,Nrf2 ARE act
COc1ccccc1N1CCN(Cc2c(F)cccc2F)CC1,-31,-4%,-69*,0%
O=c1[nH]c(=S)[nH]c(O)c1N=Nc1ccc(S(=O)(=O)N2CCc3ccccc32)cc1,-6,5%,-29,8.9µM*
CN(C)c1ccc(CN2CC=C(c3ccc(F)cc3)CC2)cc1,-60,-6%,-88*,0%
COC(=O)[C@H]1[C@@H](OC(=O)c2ccccc2)C[C@@H]2CC[C@H]1N2C,-11,·,·,·
O=C(O)COc1ccc(Cl)cc1Cl,-10,3%,-7,-1%
COc1ccccc1C1CC2CCC(C1OC(C)=O)N2Cc1ccccc1 (stereo not drawn),-19,-5%,-87*,0%
CN1CCc2nc(SCc3ccccc3Br)c(C#N)cc2C1,-11,4%,-81*,5%
Clc1ccc(COC(Cn2ccnc2)c2ccc(Cl)cc2Cl)c(Cl)c1 (stereo not drawn),47*!,-2%,-8,5%
CC(C)N1CCN(c2ccc(O)cc2)CC1,-5,-5%,-7,0%
CCC(=NCc1ccc2c(c1)OCO2)c1c(O)n(C)c(=O)n(C)c1=O,-1,-8%,?,0%
OC(CN1CCC(c2c[nH]c3ccccc23)CC1)C(F)(F)F (stereo not drawn),-6,-7%,-63*,-1%
COC1=CC=C2[C@H]3Cc4ccc(OC)c5c4[C@@]2(CCN3C)[C@H]1O5,-15,-6%,-66*,0%
CCOP(=O)(OCC)OCC,-90,-4%,-110*,0%
Cc1cc(O)c(CN2CC=C(c3ccccc3)CC2)cc1C(C)C,-20,-2%,-73*,0%
CC[C@H](O)C(C[C@H](C)N(C)C)(c1ccccc1)c1ccccc1,-7,-5%,·,·
CCCCCCN1CCN(c2ccccc2Cl)CC1,2,-4%,-115*,0%
COc1cc(C)c(CN2CC=C(c3ccc(F)cc3)CC2)cc1C,-10,-3%,-76*,0%
C[CH2][Hg][S]c1ccccc1C(=O)O,-41,-12%,-64*,?
CN1CCCC(C(=O)c2ccccc2)C1 (stereo not drawn),16,-4%,-22,0%
C=C[C@H]1CN2CC[C@H]1C[C@H]2[C@H](OC(=O)OCC)c1ccnc2ccc(OC)cc12,-11,·,·,·
C/C1=C\[C@@H](C)C/C=C/[C@H]2[C@@H]3O[C@]3(C)[C@@H](C)[C@H]3[C@H](Cc4c[nH]c5ccccc45)NC(=O)[C@]32C(=O)/C=C/C(=O)[C@@H]1O,-46,-11%,-51*,-3%
Cc1ccc2c(c1)[C@]13CCCC[C@@H]1[C@H](C2)N(C)CC3,7,·,·,·
O=C1/C(=C\c2ccccc2)C[C@@]2(O)[C@H]3Cc4ccc(O)c5c4[C@@]2(CCN3CC2CC2)[C@H]1O5,·,-12%,·,·
CCOC(=O)/C=C(C)/C=C/C[C@@H](C)CCCC(C)C,0,·,·,·
COCCNCCOc1ccc(C(C)(C)c2ccccc2)cc1,-29,-1%,-57*,1%
